Results as given in PubChem BioAssay AID1508600 (Functional Genomics Laboratory (NCATS/FGL), 2020).
The whole screen tested about 53,000 sequences, of which about 3,700 (7%) were called active.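 How the source made its calls: active means gene knockdowns whose robust z-score for IL-1 alpha signal is at least 2 or at most -2, so actives lie on both sides; inactive means the rest.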 Shown is part of a subset that was picked to be rich in actives.

Test: Components of the Cytosolic LPS Sensing Pathway: Gene Identification via Genome-wide siRNA Screen;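 further: robust z of the log signal after scaling to non-targeting control siRNA wells of the plate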
Conditions: RAW264.7 macrophages, IL-1a HTRF, actives lie on both sides, screened at 100 nM (by protocol), cells primed 5 h with Pam3CSK4 first
Procedure, shortened: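 Using IL-1a HTRF as read-out, the screen measured release from RAW264.7 cells after 48h siRNA knockdown (100 nM), 5 h Pam3CSK4 priming and 24 h cytosolic LipidA. Values were expressed relative to negative-control wells as robust z-scores.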

z-score, inactive:
GGAUUAGAAUGUCAUGUCUTT against Ddx20 -1.28, GCAGAGUCACCUUACUAACTT against Fam122b -0.0407, GACGAUUCUCUGUUGGUGUTT against Hcrt 0.577, GGUAUCAAGGCUCUGGUGUTT against Ifnlr1 -0.602, GGACACAUUCGAAUGAACCTT against Mkrn2 0.0809, GGAAGACAUAUUUCAACAGTT against Ehhadh -1.37, GCAAGAGACCAUGAGAAAUTT against Ccdc18 -0.149, GGUCCAGUGAAAUAAUAUCTT against Orc3 0.774, GCAGGAUUUUCACCAACAGTT against Gh -0.215, GGCUGUGGAUUUCUCUCUGTT against Kng1 -0.334, GGGAAGCACAAGGUUUAGUTT against Brca1 0.531, GCUAUGUCAUGGUUGGAACTT against Bag6 0.597, GGCAUACCGUAAAAGUGGCTT against Olfr73 -1.95, GGUAUCAUCUAUAGAGACUTT against Prkch -0.265, GCAGUUACAGGAAAUCGAGTT against Cdr2 -0.746, GGAAGGUGUCUGUAAUAUATT against Slamf9 -0.0451, GGAAUAUUGUGGCCUUAUATT against Bnip3 0.489, CCCAACAUUAUCUUGGACCTT against Mrgpra8 -0.26, GCCAAUAAUCCACAGGCAATT against Ryk -0.577, GGUGUGUUUUGUAUUGAUUTT against Olfr843 0.482, GGCAUUAGAGCAGAGUCGUTT against Trmu -1.29, CCCGAGAUGUAUCAUCUAATT against Krcc1 -0.31, GUGGAUUAGGGAAUUUCAUTT against Mrgprb1 1.84, CCACUUUUGUAAUGGAAGCTT against Mfsd6l 1.89, GGGUUUCAGUCUUCUUAUCTT against Olfr556 -0.891, GCCUAUUGGCCUGAUAUGUTT against Gpr141b 0.173, GCUCAUACCUAUCUCAAGGTT against Tnfsf9 0.365, GGCGAACAUGCACUUUCACTT against Gramd3 -1.28, GGGAUGAUUCAAUGGAUAATT against Tbx22 0.789, GGACAAAGCUAUUGGGAUUTT against Olfr402 1.45, GGAAGACAAUAAGAAGUGGTT against Niban2 -0.576, GACCUGUUUUGUCUUUUGCTT against Ms4a4c 1.34, CGGAUCGGUGCGAGAAUAATT against Gpatch3 0.61, GCCGUCUACCCUGAUAACATT against Cp 0.67, GGUGAUCCUCAUAUUGGCCTT against Npy2r -0.521, GUGAACAACAUCCAAGCGATT against Dhrs7c 0.183, GGGAAUCCUAGACAUGCUGTT against Nphp4 -1.91, GGAUCUAUCUCUAGUCCCGTT against Zfp358 -1.74, GGGACUUGGAUCGAAUGGATT against Apeh 0.326, GGAGAUUUCAUGAACUCUGTT against Srrm3 -0.141, GGGCUACAGCAUGUAUGAGTT against Zc3h4 0.814, GCUGUCGUUGAAGGCAUUGTT against Olfr317 -0.828, GGGUCGUAAUGAGUUCUGGTT against Med1 0.83, GGCAAAAUUUGUGUGCAAATT against Mrc1 1.02, GCACGGUAUCUCGAAGUCGTT against Spata18 -0.785, GGACGUGCUCAAGUUCAUCTT against Ift172 0.519, CGAGAGUGGGUGGGUUGAATT against Zfp950 0.628, GGAGAUGGCCGACUUCUAUTT against Coa8 0.934, GGCCAAGGUCAAUAACUCCTT against Rfc1 -0.755, CCUCAGGUUAUUGAAUAUUTT against Rapgef6 0.502, GCAAGUUGUCAAAUCUAAATT against Tspan13 1.42, GGAUGCUCUCUUAAAUGGATT against Gbp6 0.327, GGAGAGCAAGGAGAACCAATT against Itga7 1.35, GCUUCCUUAUUGACAAUGGTT against Rbm19 0.596, GGGAUCUUACAUGCCACCATT against Olfr1231 -0.000779, GGAUGGACCUUCAGAAAAGTT against Srrm4 -1.63, GGGCUUAUGGAGUUGUAAATT against Avpi1 -0.633, GCCACGAAAAGAAGAGAAUTT against Vpreb2 1.08, GGUUAGUAUGUAGCUCCCATT against Olfr982 -0.401, GGAAGACAACUGUUGUGGCTT against Dagla -0.54, CCUGAAUGGACAAACAGGATT against Gm6460 -0.193, GGAAUUAACAGAGAAGAAATT against Rgs13 -0.848, GGAAGUCCUUGCAUUCCUCTT against Dlec1 0.816, GCUCACUUGAUUCUGGUAATT against Ifnz 0.416, GGACCUAGAGGACUAUAAATT against P3h2 0.894, GGAAUUCGAUGCAUUUGUATT against Il18rap -0.34, GGGAUAUGUGAAGCCUCAGTT against Mospd3 -1.21, GGAUAACCCUAAGUUUAUGTT against Clu 0.753, GGUGGUCUACUUCACCGCATT against Slc6a20a 0.466, GGAGUGUGUGCUUUUAAAATT against Rabggta 0.248, GGCAGCUGAUCAGAAAUCATT against Gabrg3 -1.13, GGAUUCAUAAAAGAAGCAATT against Zfp90 0.8, GGCUUAAAUGCGUUCUACATT against Slc25a3 0.0986, GCCGGAAACUCAAGAUAGCTT against F830208F22Rik -0.74, CGGGCUCAGGUAAAACUCUTT against Ddx31 -0.217, GGUGUGUGAACCAUGUGUGTT against Olfr157 -1.03, GGGAGAAACCAUUUCAAGATT against Gm5084 0.0759, GGAGCAAGUAUUUACAUUGTT against Psmd10 1.55, CCUAUUAAUAUGGAAAGUGTT against Arcn1 0.675, GGCGUGUUGAGACAAUCCUTT against Lkaaear1 -0.815, CGAUCACCAUGAUGAAUUCTT against Bex3 -0.128, CGCACCUUUCUUUGGAAUGTT against Rab1b 1.72, GGAGGUGCGCUUCUUUAACTT against Chst5 0.24, GGUUCUAUGUUGACAAUCATT against Osgin2 0.621, CCGGUUCACUGCUUGACCUTT against Wbp1 0.87

z-score, active:
CCCACUAAAAUCCUAUCUCTT against Ggta1 -2.57, GGUGUGUUCCCAACUGGUGTT against Olfr1124 2.04, UAUGACUCCACUCUUCUCUTT against Olfr1158 -2, GCUCUUUGGUCGAGAACCATT against Mup5 -2.42, GCAUGGUAUCAGGUACAUATT against Med9 2.2, GGAUGAGAACAGCAACCAGTT against Bcl7b -2.22, CCUGAUCUCAGCCUAUACUTT against Rapgef6 -2.26, CCUGCUAUACAUUGAACCCTT against Lhcgr 2.52, GGCAGAAUGGGCUUAUGUCTT against Trabd -2.54, CGCAGGUAUACAGGACUGCTT against Rhox8 2.33, AUGUAUUGAGUCAGGCAUCTT against Olfr243 2.32, GGGCAUUGGUGACUUUGAATT against Hrob -2.11, CGUACACCGUAUUCAUGACTT against Rapgef5 3.6, GCUAUUGUAGUGGUUACUGTT against Vmn2r57 2.21, GGAAGUUCCACCAUACCUCTT against Cypt4 -2.5, GGAAGGAAGCAGAGAGUUATT against Ndel1 2.92, GGAAUGUUUGGUGCUAUGATT against Flvcr2 3.4, GGCUAUUACCAUGGCCACUTT against Smim5 -2.85, GCUCACAGCAGCAUUUUACTT against 1700034H15Rik -2.48, GGAACUGAUGAUGGACCAGTT against Slc4a1 3.39, GGCCAGUUCUAUGUCAUGATT against Usf2 -2.05, CCUUAGUAUGUAUGUGGUATT against Map10 -2.65, GGAAAUCGAGCAUGUCUUCTT against Stk32c 2.21
